Screening data as filed in PubChem.
CCT modulator: cytosolic chaperonin activity modulation. 360,000 compounds, 0.3% hits. activity change, % (no concentration beside the values), hits read low. purified chaperonin ATPase assay, HTRF ADP detection, 30 min; in the data active = activity change below about -30%; also: % is scaled to controls: 0 for no effect and ±100 for the full control effect
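We incubate TRiC, 40 or 20 nM final, with library compounds at 76 uM and 10 uM ATP for 30 min at 37 °C. ADP formed is detected with Transcreener HTRF reagents after 30 min at room temperature.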
MmCpn inh: inhibitors of Methanococcus maripaludis chaperonin TRiC (MmCpn); purified Mm-Cpn ATPase, ADP Transcreener TR-FRET; 330,000 compounds, 0.031% hits; AID 504842; Potency, µM (titrated, usually from 76.9 µM), inactives show at the top dose activity, negative = inhibition, hits mostly inhibitors; also: potency is read from the fitted curve at half-maximal effect; % is scaled to controls: 0 for no effect and ±100 for the full control effect; nearly all actives have a fitted effect of over 80% in size
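ATP (10 uM final) was added to archaeal chaperonin (25 nM final) after 10 min exposure to test compound at 37°C; after 30 min further incubation, ADP was detected by competitive TR-FRET.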
FUS yeast rescue: suppressors of FUS proteinopathy in yeast; Potency, µM (top dose mostly 76.6 µM), actives largely listed as activators; AID 1347120; S. cerevisiae FUS-expressing, growth rescue, OD600, 24 h; 390,000 compounds, 0.24% hits;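 also: potency is read from the fitted curve at half-maximal effect; plate controls were DMSO vehicle for no effect and reference control for full effect; nearly all actives have a fitted effect of over 55% in size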
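S. cerevisiae expressing FUS from galactose induction served as the toxicity model. Growth after 24hr at 30C, read as absorbance at 600 nm, indicates suppression of toxicity; compounds dosed at several concentrations.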
Abeta yeast res: compounds reversing amyloid beta toxicity in yeast; 410,000 compounds, 0.063% hits; AID 1347071; Potency, µM (series often up to 46.1 µM), most hits filed as activators; yeast expressing A-beta42, growth rescue, OD600, 48 h; response scale: 0% DMSO, 100% iron-clioquinol control; also: potency is read from the fitted curve at half-maximal effect; nearly all actives have a fitted effect of over 55% in size
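Growth rescue measured by 600 nm absorbance after 48 h yeast culture at 30 C with compound. Values normalized between DMSO and an equimolar ferric chloride plus clioquinol control.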
TDP-43 yeast inh: inhibitors of TDP-43 toxicity in yeast; TDP-43 expressing yeast growth rescue, BacTiter-Glo, 24 h; Potency, µM (series often up to 46.1 µM), for inactives: at the highest dose growth rescue (activation), usual class: activators; 410,000 compounds, 1.8% hits; AID 652104; also: potency is read from the fitted curve at half-maximal effect; % of control where 0% means no effect; nearly all actives have a fitted effect of over 50% in size
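Yeast expressing TDP-43 (pregrown in raffinose, seeded at OD600=0.02 in galactose medium) exposed to compounds 24 hr at 30 deg C. Growth read by BacTiter-Glo luminescence; rescue of toxicity appears as increased signal.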
aSyn yeast inh: rescues yeast growth from alpha-synuclein toxicity. 370,000 compounds, 0.14% hits. AID 652106. Yeast expressing alpha-synuclein, growth rescue, BacTiter-Glo, 24 h. Potency, µM (top dose mostly 46.1 µM), inactives show at the highest dose growth rescue (activation), hits mostly activators; also: potency is read from the fitted curve at half-maximal effect; % of control where 0% means no effect; nearly all actives have a fitted effect of over 65% in size
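Rescue of yeast growth: cells expressing toxic alpha-synuclein, induced in galactose at OD600 0.02, incubated with compound 24 h at 30 C. ATP luminescence quantified growth; inhibitors of toxicity appear as activators.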
The depositor's hits bear a star; i = inactive; ? = inconclusive; nt = not tested or not shown; [ ] = another dose, or the depositor's remark. In the library only some 2.3% were active in any assay of this set; here they are far more common. Unless noted, calls follow the shape of the dose curve; as a rule, active = well fitted curve in the direction sought with a large enough effect; inconclusive = small, poorly fitted or top-dose-only effect, or another doubt; inactive = no such curve, though single readings can be large; an effect the other way counts as inactive or inconclusive.

SMILES | CCT modulator | MmCpn inh | FUS yeast rescue | Abeta yeast res | TDP-43 yeast inh | aSyn yeast inh
O=C(NCCN1C(=O)S/C(=C\c2cccc(Cl)c2Cl)C1=O)C1=COCCO1 | 0.6 | -5.6% | i | i | 3.98µM* | 1.9%
Cn1c(/C=C/c2ccc(Br)cc2)c([N+](=O)[O-])c(=O)n(C)c1=O | 0.6 | 3.8% | i | i | 20µM* | 0.0%
CC(=O)c1ccc(NC(=O)CSc2nnc3ccc(-c4ccc(F)cc4)nn23)cc1 | nt | nt | i | i | ? | nt
CCOC(=O)c1noc2ncnc(NCc3ccccc3OC)c12 | nt | nt | i | i | 28.2µM* | nt
O=CNc1cc(-c2ccccc2)cn2c(-c3ccc(F)c(Cl)c3)cnc12 | 2.3 | nt | i | i | ? | -13.1%
Cc1ccc(O)c(N=Nc2ccccc2)n1 | -1.8 | nt | i | i | 11.2µM* | -74.2%
C[C@H]1[C@@H](N(C)Cc2cccs2)CC[C@@]23CCCN2C(=O)CCC[C@@H]13 | nt | nt | i | nt | nt | nt
CCN(CCCN(C)C)c1ccc(/C=C/c2ccnc3ccccc23)cc1 | nt | nt | nt | nt | nt | 2.1%
Cn1c(Oc2ccccc2)nc2c1c(=O)n(Cc1ccc(Cl)cc1Cl)c(=O)n2C | nt | nt | i | i | 11.7% | nt
Cc1ccccc1N1CCN(C2=Nc3ccccc3Sc3ccccc32)CC1 | nt | nt | i | nt | nt | nt
CCN(C)C(=O)CN1C(=O)C2CCCCN2C(=O)c2ccccc21 (configuration not stated) | nt | nt | i | nt | nt | nt
CCCCc1ccc(S(=O)(=O)NC(=O)C2(C)CCN2C(=O)CCc2cccs2)cc1 (configuration not stated) | -3.1 | nt | i | i | 35.5µM* | 0.6%
N#Cc1cc(N)ccc1Sc1ccc(Cl)cc1 | -1.3 | -0.5% | i | i[9.22 µM] | 15.8µM* | 17.5%
COc1ccc([C@@H]2[C@@H]3C(=O)N(C(C)(C)C)C(=O)[C@@H]3[C@]3(Cc4ccccc4)C(=O)N(c4ccc(Br)cc4)C(=O)N23)cc1 | -1.4 | 0.7% | i | i | -13.6% | -0.9%
Cc1ccc2nc(NC(=O)CSc3nccn3-c3ccc(Cl)cc3)sc2c1 | nt | nt | i | i | 0.0% | nt
Cc1cc(C)c(C(=O)NC2CC(C)(C)Cc3c2cnn3-c2ccccc2)o1 (configuration not stated) | 0.0 | 0.6% | i | i | 15.8µM* | -8.7%
Cc1ccc(NC(=O)OCCCN2C(=O)CCC23CCC(C)CC3)cc1 (configuration not stated) | nt | nt | i | nt | nt | nt
CS(=O)(=O)c1ccc(NC(=O)COc2ccccc2C(=O)Nc2ccccc2)cc1 | nt | nt | nt | nt | nt | -5.6%
S=c1[nH]nc(-c2ccc(Cl)cc2)n1-c1ccc(Cl)cc1 | 1.0 | -4.4% | i | 10µM* | 16.2% | -2.8%
CCCCN=C(N)NC(=O)c1ccccc1 | nt | nt | i | nt | nt | nt
COC(=O)CSc1nc2sc3c(c2c(=O)n1Cc1ccccc1)CCC(C(C)(C)C)C3 (configuration not stated) | nt | nt | i | i | 6.9% | nt
NC(=O)CSc1nc2scc(-c3ccco3)c2c(=O)n1-c1ccccc1 | 0.5 | -5.4% | 22.4µM* | i | 1.6% | -0.6%
COc1ccc(C(C#N)=Cc2cccc(OC)c2OC)cc1 | 0.5 | nt | i | i | 17.8µM* | -22.6%
O=c1c2ccccc2n(Cc2ccco2)n1[C@@H](Cc1ccccc1)Cn1cc(-c2ccc(-c3ccccc3)cc2)nn1 | nt | nt | 17.8µM* | nt | nt | nt
Cn1ccc2c(-c3ccc(F)nc3)cc3c(c21)C1CCC3O1 (configuration not stated) | 1.8 | nt | i | i | ? | 1.0%
SMILES | CCT modulator | MmCpn inh | FUS yeast rescue | Abeta yeast res | TDP-43 yeast inh | aSyn yeast inh
CCOC(=O)N1CCN(c2ccc(S(=O)(=O)N3CCC(C)CC3)cc2[N+](=O)[O-])CC1 | -2.1 | 0.6% | i | i | 22.4µM* | 2.7%
COc1cc(OC)cc(C(=O)NCCN2C(=O)C3C4C=CC(C4)C3C2=O)c1 (configuration not stated) | nt | nt | i | nt | nt | nt
CC(C)S(=O)(=O)c1oc(-c2ccc(F)cc2)nc1S(=O)(=O)c1ccccc1 | nt | nt | i | i | 12.6µM* | nt
COC(=O)[C@@]12CCCCC3=C1N(CCC3)C(=O)[C@H]2CC(=O)NCc1ccc(OC)c(OC)c1 | nt | nt | i | nt | nt | nt
CCN1CCOC(=O)C1CC(=O)Nc1cc(C)cc(C)c1 (configuration not stated) | nt | nt | i | i | -92.3% | nt
CN(C(=O)CCc1ccccc1F)C1CCCN(Cc2ccccc2F)C1 (configuration not stated) | -2.3 | 0.2% | i | i | 20µM* | 8.9%
